Screen size: about 310,000 compounds; about 14,000 (4.5%) showed an effect of 50% or more. The effect is printed as a negative number. The sample holds strong results, similar compounds and a random draw of the others, so the mix is not that of the screen.
The molecules below were run against human ether-à-go-go-related gene (hERG) potassium channel (human, UniProt Q12809) (assay: primary screen, population patch clamp on CHO cells stably expressing hERG; higher = less effect of the substance).
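Note: peak tail current of the secondary pulse compared with the same well before compound.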

Chain of human ether-à-go-go-related gene (hERG) potassium channel (Q12809 whole entry, looked up): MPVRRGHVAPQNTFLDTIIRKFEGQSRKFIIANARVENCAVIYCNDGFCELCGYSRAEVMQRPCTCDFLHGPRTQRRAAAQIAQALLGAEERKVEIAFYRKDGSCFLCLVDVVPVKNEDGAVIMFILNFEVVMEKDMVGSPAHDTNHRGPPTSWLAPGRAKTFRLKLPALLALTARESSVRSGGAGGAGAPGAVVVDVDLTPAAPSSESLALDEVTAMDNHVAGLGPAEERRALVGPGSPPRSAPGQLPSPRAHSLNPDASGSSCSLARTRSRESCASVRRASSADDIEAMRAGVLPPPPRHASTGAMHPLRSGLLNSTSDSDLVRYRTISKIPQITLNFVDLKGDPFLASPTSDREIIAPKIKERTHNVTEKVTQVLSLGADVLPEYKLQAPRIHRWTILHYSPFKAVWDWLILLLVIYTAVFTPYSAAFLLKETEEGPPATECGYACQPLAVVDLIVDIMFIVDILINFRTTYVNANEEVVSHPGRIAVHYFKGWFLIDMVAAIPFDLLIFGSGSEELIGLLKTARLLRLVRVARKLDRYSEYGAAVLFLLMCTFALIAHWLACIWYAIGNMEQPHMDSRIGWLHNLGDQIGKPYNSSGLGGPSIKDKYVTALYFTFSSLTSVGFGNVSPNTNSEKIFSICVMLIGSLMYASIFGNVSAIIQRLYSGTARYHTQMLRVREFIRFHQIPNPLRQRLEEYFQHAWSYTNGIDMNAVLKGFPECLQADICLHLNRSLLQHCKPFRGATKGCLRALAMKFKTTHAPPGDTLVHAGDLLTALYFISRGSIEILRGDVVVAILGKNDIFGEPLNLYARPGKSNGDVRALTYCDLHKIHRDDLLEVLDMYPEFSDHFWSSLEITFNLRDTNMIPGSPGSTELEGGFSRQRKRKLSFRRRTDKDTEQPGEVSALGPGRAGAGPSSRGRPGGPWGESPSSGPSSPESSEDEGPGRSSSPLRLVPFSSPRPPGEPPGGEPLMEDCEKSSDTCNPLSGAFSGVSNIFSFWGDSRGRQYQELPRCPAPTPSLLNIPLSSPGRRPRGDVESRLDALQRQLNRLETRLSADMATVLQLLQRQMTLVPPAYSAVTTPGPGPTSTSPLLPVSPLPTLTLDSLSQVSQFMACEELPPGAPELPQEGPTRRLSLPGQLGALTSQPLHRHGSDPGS

Row | Structure (SMILES) | hERG current change (%, negative = inhibition) at 10uM
1 | COc1ccc(CCNC(=O)C2CCN(Cc3nc(-c4ccccc4C)oc3C)CC2)cc1OC | -79.2%
2 | CCOc1ccc(C(=O)NCC(=O)N2CCc3ccccc3C2)cc1OCC | 4.5%
3 | CN(C)c1ccc(NC(=O)C2C3C=CC(C3)C2C(=O)O)cc1 (centres unmarked) | 7.65%
4 | CN1CCN(CCC(=O)Nc2ccc(C3CCCC3)cc2)CC1.Cl | -55.1%
5 | CC(Cc1cccs1)NC(=O)Nc1ccc(Cl)cc1 (centres unmarked) | 1.12%
6 | O=C(COc1ccc(Cl)cc1)NC(=S)Nc1ccccc1N1CCOCC1 | 17.4%
7 | CCOC(=O)C1CCN(C(=O)c2sc3nc(C)nc(N4CCC(C)CC4)c3c2C)CC1 | -52.7%
8 | C=CCNC(=O)CN(Cc1ccccc1)S(=O)(=O)c1ccccc1 | -4.02%
9 | O=C(c1c(F)cccc1F)N1CCN(CCOc2ccccc2)CC1 | -8.2%
10 | Clc1cccc(Cl)c1OCCCCN1CCCCC1.O=C(O)C(=O)O | -40.8%
11 | O=C(NCCc1ccccc1)/C(=C\c1ccc([N+](=O)[O-])cc1)NC(=O)c1ccccc1 | -14.6%
12 | Cl.Clc1ccc(CN2C3=NCCN3c3ccccc32)cc1Cl | -75.9%
13 | CCOC(=O)c1c(C)[nH]c(C)c1S(=O)(=O)NCc1cc(C)ccc1C | -6.49%
14 | Br.c1ccc(CN2CCC(N=C3NN=C(c4ccc5c(c4)OCCO5)CS3)CC2)cc1 | -43.1%
15 | Cl.O=C(NCCCn1ccnc1)c1ccc(S(=O)(=O)N2CCCCCC2)cc1 | -7.07%
16 | CCOC(=O)C1(Cc2cccc(F)c2)CCN(C(=O)C2CCCO2)CC1 (centres unmarked) | 10.2%
17 | COc1ccc(NS(=O)(=O)c2ccc(NC(=S)NC(=O)/C=C/c3ccccc3)cc2)nn1 | -3.33%
18 | CC(=O)Nc1ccc(S(=O)(=O)N2CCC(N(C)CCC(C)C)CC2)cc1.Cl | -46.8%
19 | Cc1cc(S(=O)(=O)N2CCOCC2)ccc1NC(=O)c1ccc(F)cc1 | 1.32%
20 | COc1ccc(NC(=O)c2ccccc2NC(=O)c2ccco2)c(OC)c1 | -73.4%
21 | CCN(CCCNC(=O)Cn1ncc2c([nH]c3ccc(C)cc32)c1=O)c1ccccc1 | 19%
22 | Cc1ccc(-c2csc(NC(=O)C[n+]3cc(-c4ccc(C)cc4)n4c3CCC4)n2)cc1.[Cl-] | -72.5%
23 | O=C(NCC(c1cccnc1)N1CCN(c2ccc(F)cc2)CC1)Oc1ccccc1 (centres unmarked) | -26.4%

Row | Structure (SMILES) | hERG current change (%, negative = inhibition) at 10uM
24 | CCCCN(CC)CCNC(=O)Cn1cc2c(n1)-c1c(oc(C(=O)N3CCCC3)c1C)CC2 | -27.9%
25 | O=C(NCCC1=CCCCC1)c1cc(-c2ccncc2)nc2ccccc12 | 6.78%
26 | CCN1CCc2nc(NC(=O)c3cc(F)c(F)cc3Cl)sc2C1 | -34.2%
27 | COC(=O)C(C)Oc1ccc2c3c(c(=O)oc2c1)CCCCC3 (centres unmarked) | -59.2%
28 | CCOC(=O)c1cc2c(=O)n3ccccc3nc2n(CCCOC)c1=NC(C)=O | -27.5%
29 | CC(NC(=O)CSc1nc2c(cc1C#N)CN(C)CC2)c1ccccc1 (centres unmarked) | -20.3%
30 | CC1=NN(C(C#N)c2ccc(F)cc2)C(c2ccccc2)C1 (centres unmarked) | 4.44%
31 | O=C(NCC(=O)N1CCN(S(=O)(=O)c2ccccc2F)CC1)c1ccc2ccccc2c1 | -12.2%
32 | COc1ccccc1NS(=O)(=O)c1ccc(C(=O)NCC2(N(C)C)CCCCC2)cc1 | 3.78%
33 | COc1ccc(C(c2nnnn2Cc2ccccc2)N2CCN(c3nc4ccccc4s3)CC2)cc1OC.Cl (centres unmarked) | -58.4%
34 | CN(CCCNC(=O)COc1cc(=O)n(C)c2ccccc12)Cc1ccccc1 | -18.1%
35 | COc1ccc(C(CNS(=O)(=O)c2ccc(C)cc2)N2CCN(C)CC2)cc1 (centres unmarked) | -45.2%
36 | NS(=O)(=O)c1ccc(NC(=O)CN2CCCN(S(=O)(=O)c3ccc(F)cc3)CC2)cc1 | -17.9%
37 | CN1CCN(c2ccccc2NC(=O)c2ccc(-c3ccc(Cl)c(Cl)c3)o2)CC1 | -3.73%
38 | CCCCN(CC)Cc1ccc(CNC(=O)Nc2ccccc2)o1 | -9.65%
39 | Cc1ccc(NC(=O)c2cccs2)cc1S(=O)(=O)Nc1cccc(Cl)c1 | 8.25%
40 | O=C(c1ccco1)N1CCN(CCOc2ccccc2)CC1 | 0.652%
41 | CC(C)CC(=O)NC1(C(F)(F)F)C(=O)Nc2c1c(=O)n(C)c(=O)n2C (centres unmarked) | 10.5%
42 | C=CCOc1ccccc1CN1CCCCCC1 | -18.9%
43 | CCOc1ccc(NCc2cccn2-c2nnc(N3CCC(C(=O)NCCCN4CCCCC4C)CC3)s2)cc1 (centres unmarked) | -53.8%
44 | CCN(CC)CCCOc1ccc(Cl)c(Cl)c1 | -60.5%
45 | COc1ccc(N(CC(=O)Nc2cc(Cl)ccc2C)S(=O)(=O)c2c(C)noc2C)cc1 | 16.7%
46 | CCN(c1ccccc1)S(=O)(=O)c1ccc(Cl)c(NC(=O)COC(=O)c2ccc[nH]c2=O)c1 | 3.13%

Row | Structure (SMILES) | hERG current change (%, negative = inhibition) at 10uM
47 | O=C(NC1CCCc2ccccc21)C1CCN(S(=O)(=O)N2CCCCCC2)CC1 (centres unmarked) | -12.8%
48 | Cc1cc(OCc2cc(C(=O)N(C)Cc3nonc3C)no2)cc(C)c1Cl | 11.8%
49 | O=C(NCC(=O)N1CC=C(c2ccccc2)CC1)c1ccco1 | -78.4%
50 | O=C(c1ccco1)N1CCN(Cc2nc(-c3cccs3)no2)CC1 | -38.1%
51 | CCOCCCNC(=O)CCc1nnc2ccc(N3CCCCC3)nn12 | 11.1%
52 | CCOC(=O)C1CCN(c2nc3cc(OC)ccc3cc2C#N)CC1 | -16%
53 | Cc1cc(NC(=O)CCC(=O)N(Cc2ccc(F)cc2)C(C(=O)NC2CCCC2)c2ccco2)no1 (centres unmarked) | 0.819%
54 | COCCCNC(=O)c1ccc(Cn2c(=O)c3ccccc3n(CC(=O)NCc3ccco3)c2=O)cc1 | 6.71%
55 | CCc1ccc(-c2cc(C(=O)NCc3ccco3)c3ccccc3n2)s1 | -9.4%
56 | CCOC(=O)C1CCN(C2=NC(=O)/C(=C/c3ccc(Cl)cc3)S2)CC1 | -64.8%
57 | CCOc1cc(N2CCOCC2)c(OCC)cc1NC(=O)CN1C(=O)NC(C)(C2CC2)C1=O (centres unmarked) | 26.8%
58 | Cc1ccc(S(=O)(=O)N2CCCCC2)cc1NC(=O)CSc1nnc(N)s1 | -20.2%
59 | Cc1ccc(/C=N/NC(=O)C(NC(=O)c2ccccc2)c2n[nH]c(=O)c3ccccc23)cc1 (centres unmarked) | -2.54%
60 | COc1ccc(NC(=O)COc2ccc(-c3nn(C)c(=O)c4ccccc34)cc2)cc1 | 18.2%
61 | O=C(CCCSc1nc2ccccc2[nH]1)Nc1nnc(C2CC2)s1 | -1.62%
62 | OCCC1CN(Cc2nc(-c3ccccc3)cs2)CCN1CCc1ccccc1 (centres unmarked) | -77.8%
63 | Cc1sc2nc(SCc3ccc(C(=O)O)cc3)n(Cc3ccco3)c(=O)c2c1C | -59.2%
64 | COc1ccc(CN2CCN(Cc3ccc(Br)cc3)CC2)c(OC)c1OC.O=C(O)C(=O)O | -69.7%
65 | CC1CN(C2CCN(S(=O)(=O)c3ccc4ccccc4c3)CC2)CC(C)O1 (centres unmarked) | -22.5%
66 | CC(=O)c1ccc(OCC(O)CNCc2ccc3c(c2)OCO3)cc1 (centres unmarked) | -26.1%
67 | O=C1Nc2ncccc2OC1CCCl (centres unmarked) | 6.83%
68 | COC(=O)CNC(c1ccccc1)c1cc(Br)ccc1NC(=O)CCN1CCOCC1 (centres unmarked) | -31.7%
69 | CSc1nc(-c2ccccc2)nc(N2CCCC2)c1C(C)=O | -10.8%

Row | Structure (SMILES) | hERG current change (%, negative = inhibition) at 10uM
70 | CN(C)Cc1ccccc1Sc1ccc(Br)cc1 | -15.6%
71 | CC1CC(C)CN(CCCNC(=O)c2ccc3nc(N4CCOCC4)sc3c2)C1 (centres unmarked) | -19.5%
72 | CC1=CC(C)(C)N(C(=O)c2ccccc2)c2ccccc21 | -8.02%
73 | C=C1CCN([C@@H](CC(C)C)C(=O)N2CCCC2)S(=O)(=O)c2ccccc21 | -54.7%
74 | CN(C)C(=O)CCC(=O)N(C)CC1CCCN(CCc2ccc(F)cc2)C1 (centres unmarked) | -38.1%
75 | CC(=O)c1sc(NC(=O)CS(=O)(=O)c2ccccc2)nc1C | -25.3%
76 | Cc1noc2ncnc(N3CCN(c4ccc(F)cc4)CC3)c12 | -38.3%
77 | Cc1ccc(C(=O)N2CCN(c3ccccn3)CC2)cc1[N+](=O)[O-] | 9.02%
78 | CCCCCCNC(=O)c1c(O)c2ccccc2[nH]c1=O | 19.9%
79 | COc1cc(SC)ccc1C(=O)OCc1nc2ccsc2c(=O)[nH]1 | -30.6%
80 | CNCCCc1[nH]nc(N)c1C#N | 4.22%
81 | O=C(COc1ccc(F)cc1)c1ccc2c(c1)CCCC2 | -5.65%
82 | O=C1CCN(CCc2ccccc2)CCN1[C@H](CO)c1ccccc1 | -25.7%
83 | COc1ccc(OCC(=O)N2c3ccc(C)cc3C3CN(C)CCC32)cc1 (centres unmarked) | -5.12%
84 | CCOC(=O)C1(Cc2ccc(Cl)cc2)CCN(C(=O)CCc2cnccn2)CC1 | -50%
85 | CC(NC(=O)CSc1nc(=O)cc(N)n1CCc1ccccc1)c1ccccc1 (centres unmarked) | 1.91%
86 | CC(=O)c1ccc(NC(=O)/C(=C\c2cccs2)NC(=O)c2ccco2)cc1 | 17.9%
87 | O=C(CSc1ccccc1)N1CCN(C(=O)c2ccco2)CC1 | -10.1%
88 | CCCn1c(CN2CCCCC2CC)nc2c1c(=O)n(C)c(=O)n2C (centres unmarked) | -5.14%
89 | CN(C)C1=NC[C@H](Cc2ccccc2)N1CC1CCCC1 | -16.9%
90 | O=C(Nc1ccccc1)/C(=C\c1ccco1)NC(=O)c1ccco1 | -6.57%
91 | COc1ccsc1NC(=O)OCc1ccc(Cl)cc1 | -77.8%
92 | CC(=O)COC(=O)C1CCN(S(=O)(=O)c2cc([N+](=O)[O-])ccc2Cl)CC1 | -51.8%
